Experimental data published in ChEMBL document CHEMBL2218924, “A broad activity screen in support of a chemogenomic map for kinase signalling research and drug discovery” (Biochem J, 2013).

Assays:
[1] = molecular target: Serine/threonine-protein kinase MRCK beta (Homo sapiens) (UniProt Q9Y5S2); settings: at 1 µM
[2] = molecular target: Serine/threonine-protein kinase MRCK beta (Homo sapiens) (UniProt Q9Y5S2); settings: at 10 µM
[3] = molecular target: Ribosomal protein S6 kinase alpha-5 (Homo sapiens) (UniProt O75582); settings: at 1 µM
Sequence of Ribosomal protein S6 kinase alpha-5 (Homo sapiens) (O75582 whole entry, looked up): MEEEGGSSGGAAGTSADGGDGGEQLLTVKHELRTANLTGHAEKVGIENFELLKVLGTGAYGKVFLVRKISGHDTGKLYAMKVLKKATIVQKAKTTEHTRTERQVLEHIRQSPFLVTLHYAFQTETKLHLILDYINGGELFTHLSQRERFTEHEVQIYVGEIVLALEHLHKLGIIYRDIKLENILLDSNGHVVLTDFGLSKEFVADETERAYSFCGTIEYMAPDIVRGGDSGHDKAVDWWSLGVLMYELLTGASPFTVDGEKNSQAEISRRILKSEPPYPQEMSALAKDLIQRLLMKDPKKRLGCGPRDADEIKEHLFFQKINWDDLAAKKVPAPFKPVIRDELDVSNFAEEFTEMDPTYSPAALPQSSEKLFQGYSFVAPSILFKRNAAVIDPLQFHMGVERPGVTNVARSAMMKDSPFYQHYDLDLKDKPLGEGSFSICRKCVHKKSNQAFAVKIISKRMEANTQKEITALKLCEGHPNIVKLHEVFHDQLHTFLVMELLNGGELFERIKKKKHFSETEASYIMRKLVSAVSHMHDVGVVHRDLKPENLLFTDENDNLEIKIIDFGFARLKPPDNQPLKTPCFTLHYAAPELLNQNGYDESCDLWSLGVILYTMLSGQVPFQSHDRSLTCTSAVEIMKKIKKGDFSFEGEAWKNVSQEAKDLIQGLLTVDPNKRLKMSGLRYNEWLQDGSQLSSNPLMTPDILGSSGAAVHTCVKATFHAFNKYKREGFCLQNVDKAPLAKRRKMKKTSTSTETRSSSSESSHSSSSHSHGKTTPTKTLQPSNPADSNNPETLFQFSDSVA

[4] = molecular target: Ribosomal protein S6 kinase alpha-5 (Homo sapiens) (UniProt O75582); settings: at 10 µM
[5] = molecular target: Ribosomal protein S6 kinase alpha-4 (Homo sapiens) (UniProt O75676); settings: at 1 µM
Sequence of Ribosomal protein S6 kinase alpha-4 (Homo sapiens) (O75676 whole entry, looked up): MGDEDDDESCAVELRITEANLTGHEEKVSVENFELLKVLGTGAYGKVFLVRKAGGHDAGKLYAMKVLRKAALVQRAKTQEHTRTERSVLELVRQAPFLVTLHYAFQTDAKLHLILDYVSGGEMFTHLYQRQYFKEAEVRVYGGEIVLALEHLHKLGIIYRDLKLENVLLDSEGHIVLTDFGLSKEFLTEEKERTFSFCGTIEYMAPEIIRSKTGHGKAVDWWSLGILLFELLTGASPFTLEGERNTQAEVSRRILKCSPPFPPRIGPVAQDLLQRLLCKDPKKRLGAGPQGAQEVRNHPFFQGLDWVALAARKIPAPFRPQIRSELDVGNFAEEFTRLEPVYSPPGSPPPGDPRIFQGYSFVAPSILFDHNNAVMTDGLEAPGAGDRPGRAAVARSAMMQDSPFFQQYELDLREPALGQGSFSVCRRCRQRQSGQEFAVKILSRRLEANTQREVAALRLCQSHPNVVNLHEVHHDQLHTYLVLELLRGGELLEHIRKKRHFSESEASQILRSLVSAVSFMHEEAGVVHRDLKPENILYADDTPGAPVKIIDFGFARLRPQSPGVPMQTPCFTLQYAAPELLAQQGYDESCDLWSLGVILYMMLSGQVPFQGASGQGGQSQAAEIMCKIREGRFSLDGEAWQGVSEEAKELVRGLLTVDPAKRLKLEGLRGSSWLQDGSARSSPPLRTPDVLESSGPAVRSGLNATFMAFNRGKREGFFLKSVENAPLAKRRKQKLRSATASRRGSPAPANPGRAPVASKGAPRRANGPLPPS

[6] = molecular target: Ribosomal protein S6 kinase alpha-4 (Homo sapiens) (UniProt O75676); settings: at 10 µM
[7] = molecular target: SRSF protein kinase 3 (Homo sapiens) (UniProt Q9UPE1); settings: at 1 µM
Sequence of SRSF protein kinase 3 (Homo sapiens) (Q9UPE1 whole entry): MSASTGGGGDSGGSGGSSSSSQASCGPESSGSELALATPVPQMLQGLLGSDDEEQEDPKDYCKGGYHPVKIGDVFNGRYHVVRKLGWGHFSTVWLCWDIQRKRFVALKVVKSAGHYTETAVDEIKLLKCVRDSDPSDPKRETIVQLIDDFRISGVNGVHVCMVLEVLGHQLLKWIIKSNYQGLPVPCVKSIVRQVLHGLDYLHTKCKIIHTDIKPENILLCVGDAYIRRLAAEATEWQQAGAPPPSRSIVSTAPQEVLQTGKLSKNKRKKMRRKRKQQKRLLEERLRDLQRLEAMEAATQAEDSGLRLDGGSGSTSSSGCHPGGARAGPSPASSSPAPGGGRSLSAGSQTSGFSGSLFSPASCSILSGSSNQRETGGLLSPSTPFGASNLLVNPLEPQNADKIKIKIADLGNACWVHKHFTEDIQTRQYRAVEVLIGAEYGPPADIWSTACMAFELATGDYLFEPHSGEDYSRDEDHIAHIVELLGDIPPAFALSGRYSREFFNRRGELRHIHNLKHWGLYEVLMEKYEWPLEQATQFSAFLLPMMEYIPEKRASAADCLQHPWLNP

[8] = molecular target: SRSF protein kinase 3 (Homo sapiens) (UniProt Q9UPE1); settings: at 10 µM
[9] = molecular target: T1, Serine/threonine-protein kinase 4 (Homo sapiens) (UniProt Q13043); settings: at 1 µM
T1 sequence (whole entry): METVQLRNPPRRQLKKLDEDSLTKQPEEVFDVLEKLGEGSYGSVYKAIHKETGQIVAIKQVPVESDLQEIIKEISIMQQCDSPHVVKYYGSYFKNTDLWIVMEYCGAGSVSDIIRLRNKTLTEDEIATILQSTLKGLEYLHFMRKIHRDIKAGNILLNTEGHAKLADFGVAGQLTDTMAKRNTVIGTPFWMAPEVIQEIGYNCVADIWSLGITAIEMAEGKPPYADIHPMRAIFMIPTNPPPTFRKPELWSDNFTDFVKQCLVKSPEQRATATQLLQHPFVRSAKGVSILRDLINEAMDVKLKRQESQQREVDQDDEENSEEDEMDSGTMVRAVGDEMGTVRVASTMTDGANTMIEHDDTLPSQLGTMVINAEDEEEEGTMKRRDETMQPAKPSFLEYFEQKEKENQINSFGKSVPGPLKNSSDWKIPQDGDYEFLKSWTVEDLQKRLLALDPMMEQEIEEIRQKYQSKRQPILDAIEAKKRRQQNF

[10] = molecular target: T1, Serine/threonine-protein kinase 4 (Homo sapiens); settings: at 10 µM

Sequence of Serine/threonine-protein kinase MRCK beta (Homo sapiens) (Q9Y5S2 whole entry): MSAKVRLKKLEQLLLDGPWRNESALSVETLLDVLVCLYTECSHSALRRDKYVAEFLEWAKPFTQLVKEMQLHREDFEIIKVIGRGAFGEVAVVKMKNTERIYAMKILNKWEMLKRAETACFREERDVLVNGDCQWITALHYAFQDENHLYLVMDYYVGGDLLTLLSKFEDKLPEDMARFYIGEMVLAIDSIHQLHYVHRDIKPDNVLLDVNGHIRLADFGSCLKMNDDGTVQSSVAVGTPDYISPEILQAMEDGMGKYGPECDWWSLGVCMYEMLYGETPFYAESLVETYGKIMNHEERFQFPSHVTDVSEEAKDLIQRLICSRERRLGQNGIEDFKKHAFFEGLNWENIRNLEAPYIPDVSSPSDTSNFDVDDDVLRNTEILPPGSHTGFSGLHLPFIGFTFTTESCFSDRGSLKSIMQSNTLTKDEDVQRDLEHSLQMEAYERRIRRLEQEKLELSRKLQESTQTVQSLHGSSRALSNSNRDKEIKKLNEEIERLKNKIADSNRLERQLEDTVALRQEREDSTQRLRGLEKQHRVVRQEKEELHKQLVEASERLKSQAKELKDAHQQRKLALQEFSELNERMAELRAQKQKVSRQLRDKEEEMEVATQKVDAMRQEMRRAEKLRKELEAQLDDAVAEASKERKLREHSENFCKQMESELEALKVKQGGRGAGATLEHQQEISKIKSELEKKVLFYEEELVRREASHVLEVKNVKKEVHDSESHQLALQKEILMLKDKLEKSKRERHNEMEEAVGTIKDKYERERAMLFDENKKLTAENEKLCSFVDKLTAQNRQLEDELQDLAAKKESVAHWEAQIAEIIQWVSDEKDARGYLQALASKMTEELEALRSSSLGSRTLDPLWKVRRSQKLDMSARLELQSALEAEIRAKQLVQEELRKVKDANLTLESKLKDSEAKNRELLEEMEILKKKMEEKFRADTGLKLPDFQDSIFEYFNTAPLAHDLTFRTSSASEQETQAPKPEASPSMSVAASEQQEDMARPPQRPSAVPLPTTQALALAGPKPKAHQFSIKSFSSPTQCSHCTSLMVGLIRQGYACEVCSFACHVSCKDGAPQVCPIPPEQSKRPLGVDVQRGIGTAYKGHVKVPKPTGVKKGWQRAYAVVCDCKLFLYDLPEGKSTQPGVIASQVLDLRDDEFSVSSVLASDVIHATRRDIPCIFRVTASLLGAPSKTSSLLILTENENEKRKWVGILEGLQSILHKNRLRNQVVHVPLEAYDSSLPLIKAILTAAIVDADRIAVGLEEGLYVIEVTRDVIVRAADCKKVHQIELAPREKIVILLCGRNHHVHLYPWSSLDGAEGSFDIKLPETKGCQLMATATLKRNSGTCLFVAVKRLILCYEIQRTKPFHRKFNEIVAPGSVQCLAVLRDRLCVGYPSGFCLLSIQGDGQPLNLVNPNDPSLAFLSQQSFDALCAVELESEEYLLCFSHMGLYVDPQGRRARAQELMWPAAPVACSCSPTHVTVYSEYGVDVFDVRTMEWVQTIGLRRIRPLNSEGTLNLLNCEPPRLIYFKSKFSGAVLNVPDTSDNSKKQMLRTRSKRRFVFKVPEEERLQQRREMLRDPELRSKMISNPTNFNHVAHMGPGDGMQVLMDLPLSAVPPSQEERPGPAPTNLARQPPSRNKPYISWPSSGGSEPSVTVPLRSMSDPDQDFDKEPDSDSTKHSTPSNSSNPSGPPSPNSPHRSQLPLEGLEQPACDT

Row | SMILES | residual activity [1] [%] | residual activity [2] [%] | residual activity [3] [%] | residual activity [4] [%] | residual activity [5] [%] | residual activity [6] [%] | residual activity [7] [%] | residual activity [8] [%] | residual activity [9] [%] | residual activity [10] [%]
1 | CN(C)c1ccc(/C=C2\C(=O)Nc3ccccc32)cc1 | 106 | 102 | 116 | 79 | 87 | 57 | 103 | 80 | 95 | 74
2 | CCC(=O)Nc1ccc2ncnc(Nc3cccc(Br)c3)c2c1 | 89 | 77 | 113 | 112 | 94 | 116 | 94 | 84 | 91 | 95
3 | COc1cc2ncnc(Nc3ccc(Oc4ccccc4)cc3)c2cc1OC | 99 | 114 | 137 | 129 | 89 | 135 | 105 | 81 | 99 | 93
4 | Nc1ccc2ncnc(NCCc3ccc(Oc4ccccc4)cc3)c2c1 | 103 | 107 | 109 | 111 | 92 | 72 | 111 | 86 | 89 | 102
5 | Oc1ccc(-c2nc(-c3ccc(F)cc3)c(-c3ccncc3)[nH]2)cc1 | 105 | 92 | 102 | 98 | 77 | 43 | 120 | 110 | 92 | 113
6 | CC(C)n1cnc2c(NCc3ccccc3)nc(NCCCO)nc21 | 88 | 88 | 110 | 110 | 102 | 97 | 106 | 76 | 102 | 102
7 | O=C1NC(=O)c2cc(Nc3ccc(F)cc3)c(Nc3ccc(F)cc3)cc21 | 79 | 64 | 128 | 93 | 97 | 91 | 106 | 84 | 92 | 100
8 | Cn1nc2c3c(cccc31)C(=O)c1ccccc1-2 | 92 | 85 | 99 | 83 | 93 | 79 | 98 | 97 | 72 | 72
9 | O=C1NC(=O)c2c1c1c3ccccc3[nH]c1c1[nH]c3cc(Br)ccc3c21 | 85 | 85 | 94 | 84 | 87 | 76 | 92 | 86 | 92 | 38
10 | Nc1nc(Nc2ccc(S(N)(=O)=O)cc2)nn1C(=S)Nc1c(F)cccc1F | 8 | 3 | 81 | 70 | 19 | 21 | 37 | 12 | 0 | -3
11 | Nc1n[nH]c2nnc(-c3c(-c4ccccc4)nn4ccccc34)cc12 | 90 | 79 | 102 | 113 | 93 | 78 | 93 | 56 | 71 | 87
12 | Cc1ccc(NC2=CC(=O)c3sc(C)nc3C2=O)cc1 | 87 | 86 | 106 | 113 | 96 | 90 | 101 | 103 | 72 | 111
13 | O=Nc1c(-c2c(O)[nH]c3ccccc23)[nH]c2ccccc12 | 106 | 103 | 61 | 21 | 32 | 4 | 85 | 46 | 8 | 2
14 | Cc1ccc(S(=O)(=O)/C=C/C#N)cc1 | 89 | 92 | 111 | 125 | 105 | 99 | 100 | 102 | 79 | 109
15 | COc1ccc(S(=O)(=O)N(CCO)c2ccccc2CN(C)C/C=C/c2ccc(Cl)cc2)cc1 | 98 | 78 | 115 | 114 | 96 | 85 | 102 | 104 | 107 | 90
16 | COc1cc2ncnc(N3CCN(C(=O)Nc4ccc(Oc5ccccc5)cc4)CC3)c2cc1OC | 83 | 87 | 113 | 104 | 93 | 123 | 109 | 79 | 85 | 88
17 | O=C(O)c1ccc2c3c1cccc3c(=O)n1c3ccccc3nc21 | 93 | 93 | 98 | 93 | 95 | 84 | 97 | 48 | 83 | 72

Row | SMILES | residual activity [1] [%] | residual activity [2] [%] | residual activity [3] [%] | residual activity [4] [%] | residual activity [5] [%] | residual activity [6] [%] | residual activity [7] [%] | residual activity [8] [%] | residual activity [9] [%] | residual activity [10] [%]
18 | COc1ccc(OC)c2c(=S)c3ccccc3[nH]c12 | 88 | 95 | 93 | 122 | 100 | 89 | 103 | 79 | 74 | 99
19 | CO[C@H]1C[C@@H]2CC[C@@H](C)[C@@](O)(O2)C(=O)C(=O)N2CCCC[C@H]2C(=O)O[C@H]([C@H](C)C[C@@H]2CC[C@@H](O)[C@H](OC)C2)CC(=O)[C@H](C)/C=C(\C)[C@@H](O)[C@@H](OC)C(=O)[C@H](C)C[C@H](C)/C=C/C=C/C=C/1C | 95 | 104 | 123 | 110 | 87 | 105 | 105 | 88 | 93 | 97
20 | O=C(Nc1cccc(Nc2cc(Nc3cccc(C(F)(F)F)c3)ncn2)c1)C1CC1 | 86 | 89 | 124 | 107 | 96 | 101 | 102 | 25 | 99 | 87
21 | COc1ccc(CNc2nc(N(CCO)CCO)nc3c2ncn3C(C)C)cc1 | 88 | 83 | 92 | 96 | 88 | 82 | 105 | 84 | 74 | 112
22 | N#C/C(=C(\N)Sc1ccc(N)cc1)c1ccccc1C(F)(F)F | 94 | 98 | 85 | 95 | 97 | 84 | 109 | 95 | 105 | 104
23 | CC#CC(=O)Nc1cc2c(Nc3ccc(F)c(Cl)c3)ncnc2cn1 | 95 | 79 | 123 | 102 | 97 | 105 | 90 | 74 | 90 | 84
24 | Oc1n[nH]c2nnc(-c3c(-c4ccccc4)nn4ccccc34)cc12 | 88 | 83 | 109 | 111 | 92 | 87 | 98 | 73 | 72 | 96
25 | COc1cccc(-c2cc(=O)c3ccccc3o2)c1N | 102 | 95 | 104 | 117 | 94 | 98 | 109 | 110 | 86 | 114
26 | CNc1cc2c(Nc3cccc(Br)c3)ncnc2cn1 | 86 | 84 | 133 | 110 | 104 | 109 | 99 | 25 | 95 | 102
27 | CC(=O)O/N=C1\C(=C2\C(=O)Nc3cc(Br)ccc32)Nc2ccccc21 | 96 | 91 | 99 | 85 | 100 | 74 | 96 | 102 | 50 | 23
28 | Cn1cc(/C=C2\C(=O)Nc3ccc(S(N)(=O)=O)cc32)c2ccccc21 | 83 | 87 | 86 | 54 | 56 | 41 | 103 | 25 | 13 | 11
29 | O=[N+]([O-])c1ccc(-c2nc(-c3ccc(F)cc3)c(-c3ccncc3)[nH]2)cc1 | 91 | 89 | 108 | 119 | 87 | 85 | 105 | 104 | 74 | 114
30 | O=c1c2ccccc2[nH]c(=S)n1CCN1CCC(=C(c2ccc(F)cc2)c2ccc(F)cc2)CC1 | 94 | 86 | 127 | 104 | 110 | 97 | 103 | 89 | 93 | 101
31 | CO[C@H]1[C@@H](OC)C[C@H](C)[C@@H](OC)C2=CC(=O)C=C(NC(=O)/C(C)=C/C=C/[C@H](OC)[C@@H](OC(N)=O)/C(C)=C/[C@@H]1C)C2=O | 97 | 77 | 115 | 97 | 92 | 104 | 116 | 84 | 101 | 108
32 | Ic1cccc(CSc2nnc(-c3ccncc3)o2)c1 | 87 | 82 | 95 | 82 | 65 | 53 | 90 | 92 | 106 | 101
33 | CCN(CC)CCCCN1c2ccccc2Oc2ccc(Cl)cc21 | 108 | 99 | 146 | 119 | 111 | 116 | 104 | 97 | 106 | 100
